Source: PubChem BioAssay (NCATS)
Values without a mark were called inactive. The source made the active and inactive calls. No rule for the calls is given here.

tested on: HIV-1 nucleocapsid protein NCp7 (binding to TG oligonucleotide); experiment: HIV Nucleocapsid (AID 346); conditions: HIV-1 NC / fluorescein-TGTGTGTG probe, fluorescence polarization;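 also: potency is for inhibitors that block NC binding and lower polarization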
Outline: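 Reagents dispensed (10 nM TG4xF, 100 nM HIV-1 NC), plates spun, compounds pin-transferred, then incubated 1 hr at room temperature before FP imaging. Buffer: Hepes pH 7.5, 250mM NaCl, 1uM ZnCl2, 100 uM TCEP, 5 mM 2-mercaptoethanol.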
Potency is read from the fitted curve at half-maximal effect.

Structure (SMILES)	Potency
CN1CCN(c2ncc3nc(-c4cccc(C#N)c4)c(=O)n(C[C@H]4CCCO4)c3n2)CC1	> 20 µM
COc1ccc(CNc2ncncc2-c2ccc(C(=O)N(C)C)cc2)c(OC)c1	> 20 µM
COC(=O)N1CCC2(CCN(Cc3ccccc3OC)CC2)CC1	> 20 µM
O=C(c1cccc(F)c1)N1CCC2(CC1)CCN(c1ccncc1)CC2	> 20 µM
COc1cccc(Cn2c(=O)c(C)nc3cnc(N4CCNCC4)nc32)c1	> 4 µM
Cn1cccc1C(=O)N1CCC[C@@]2(CCN(c3cccc(-c4ccccc4)c3)C2)C1	> 20 µM
CS(=O)(=O)Nc1cccc(-c2nc(NC3CC3)c3ccccc3n2)c1	> 20 µM
Cc1nc2cnc(N(C)C)nc2n(Cc2ccc(F)cc2)c1=O	> 20 µM
O=C(c1cc(C(F)(F)F)cc(C(F)(F)F)c1)N1CCC[C@@]2(CCN(Cc3nccs3)C2)C1	> 20 µM
Cc1cnc(CNc2cc(-c3ccccc3Cl)ncn2)cn1	> 20 µM
COc1ccc2[nH]cc(CCNc3ccnc(-c4ccccc4C)n3)c2c1	> 20 µM
O=S(=O)(c1ccccc1)N1CCC2(CCN(Cc3ccncc3)CC2)CC1	> 20 µM
O=c1c(-c2ccccc2)nc2cnc(N3CCNCC3)nc2n1Cc1cccs1	> 20 µM
CC(C)NC(=O)N1CCC2(CC1)CCN(C(=O)c1cnccn1)CC2	> 20 µM
CNc1ncncc1-c1ccccc1C(F)(F)F	> 20 µM
O=S(=O)(c1ccccc1)N1CCC2(CC1)CN(c1ncccn1)C2	> 20 µM
COc1cccc(Cn2c(=O)c(-c3cccc(C#N)c3)nc3cnc(Nc4ccccc4)nc32)c1	0.198 µM (active)
COc1ccc2[nH]cc(CCNc3ccnc(-c4ccccc4Cl)n3)c2c1	> 20 µM
O=C(c1ccncc1)N1CCC[C@@]2(CCN(c3ncccn3)C2)C1	> 20 µM
CC(C)NC(=O)N1CC2(CCN(C(=O)c3ccncc3)CC2)C1	> 20 µM

Structure (SMILES)	Potency
COCCn1c(=O)c(C)nc2cnc(Nc3cccc(OC)c3)nc21	> 20 µM
Cc1cccc(CNc2ccnc(-c3ccc(N(C)C)cc3)n2)c1	> 20 µM
O=c1c(-c2cc(F)cc(F)c2)nc2cncnc2n1C1CC1	> 20 µM
COc1ccc(Oc2ncc3ncc(=O)n(CCc4ccccc4)c3n2)cc1	> 20 µM
COc1ccc(-n2c(=O)c(-c3ccc(F)c(F)c3)nc3cncnc32)cc1	> 4 µM
N#CCCn1c(=O)c(CCc2ccccc2)nc2cnc(Nc3ccccc3)nc21	> 4 µM
COCCn1c(=O)c(C)nc2cnc(OCc3ccccc3)nc21	> 20 µM
Cc1noc(C)c1-c1nc(N2CCNCC2)c2ccccc2n1	> 20 µM
COCCNc1cc(-c2c(C)noc2C)ncn1	> 20 µM
COCC(=O)N1CCC2(CCN(Cc3ccncc3)CC2)CC1	> 20 µM
CN(Cc1ccco1)c1ncnc2ccc(-c3cccc(NS(C)(=O)=O)c3)cc12	> 20 µM
COc1ccccc1-c1ccc2ncnc(NCCNC(C)=O)c2c1	> 20 µM
O=C(c1cnccn1)N1CCC2(CCCN(c3ccccc3)C2)CC1	> 20 µM
O=C(c1csnn1)N1CCC2(CC1)CN(Cc1cc(C(F)(F)F)cc(C(F)(F)F)c1)C2	> 20 µM
COc1cccc(Cn2c(=O)c(C)nc3cnc(Oc4ccccc4)nc32)c1	> 20 µM
CN(C)C(=O)c1ccc(-c2ccc3ncnc(NC4CCNCC4)c3c2)cc1	> 20 µM
CN(C)C(=O)c1ccc(-c2nc(NCc3ccccc3)c3ccccc3n2)cc1	> 20 µM
CCNc1ncc2nc(C)c(=O)n(C3CC3)c2n1	> 20 µM
Cn1cccc1C(=O)N1CCC2(CC1)CCN(C(c1ccccc1)c1ccccc1)CC2	> 20 µM
Cc1noc(C)c1C(=O)N1CCC[C@@]2(CCN(Cc3ccc(C#N)cc3)C2)C1	> 20 µM
